Source: PubChem BioAssay AID1851 (National Center for Advancing Translational Sciences (NCATS), 2009)
Out of some 16,000 compounds screened, about 5,100 (32%) were called active. About 25% were inconclusive and are not listed. The list shows a part of the results. A number with no mark means an inactive call. The call rests on the fitted dose curve; in most records, active means well fitted curve in the direction sought with a large enough effect; inconclusive means small, poorly fitted or top-dose-only effect, or effect the other way; inactive means no such curve, though single readings can be large or run the other way.
On the % scale 0 is the no-effect control and ±100 the full control effect.

The molecules below were run against Cytochrome P450 3A4 (Homo sapiens) (UniProt P08684) (assay: Cytochrome panel assay with activity outcomes). Conditions: recombinant CYP, pro-luciferin dealkylation, luminescence, p450-cyp3a4; series mostly up to 57.1 µM.
Sequence of Cytochrome P450 3A4 (Homo sapiens) (P08684 whole entry, looked up): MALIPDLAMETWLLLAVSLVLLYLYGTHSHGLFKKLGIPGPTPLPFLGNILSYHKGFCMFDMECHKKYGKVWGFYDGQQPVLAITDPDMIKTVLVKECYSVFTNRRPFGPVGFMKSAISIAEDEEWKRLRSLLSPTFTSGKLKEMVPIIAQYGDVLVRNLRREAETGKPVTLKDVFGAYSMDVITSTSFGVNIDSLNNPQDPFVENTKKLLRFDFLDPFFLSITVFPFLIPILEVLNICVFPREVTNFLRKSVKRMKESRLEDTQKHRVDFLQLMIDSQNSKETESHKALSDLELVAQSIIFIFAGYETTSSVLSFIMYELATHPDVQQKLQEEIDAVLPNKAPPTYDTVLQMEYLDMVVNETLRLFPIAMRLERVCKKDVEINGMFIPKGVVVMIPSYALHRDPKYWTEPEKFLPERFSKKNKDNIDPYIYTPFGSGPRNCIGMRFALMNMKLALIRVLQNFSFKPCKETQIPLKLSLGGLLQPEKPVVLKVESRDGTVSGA
For CC(C)CN(C)c1nc(N)c(C(=O)N=C(N)N)nc1Cl, the AC50 was “inactive”.
For CN(C)C(CNC(=O)NC1CCCCC1)c1cccnc1 (configuration not stated), the AC50 was 15.8 µM (active).
With O=C1C2C3C=CC(C3)C2C(=O)N1c1ncn[nH]1 (configuration not stated) the AC50 was “inactive”.
Cn1c(N)c(N=Nc2ccc(S(N)(=O)=O)cc2)c(=O)n(C)c1=O gave an activity, negative = inhibition of -14.9% [at 11.4 µM].
O=C(O)c1c[nH]c2c(ccc3[nH]cc(C(=O)O)c(=O)c32)c1=O showed an activity, negative = inhibition of -16.3% [at 11.4 µM].
Molecule CC1CCC(C(=O)O)([C@H](Br)C(=O)O)CC1 (some centres not stated) has an activity, negative = inhibition of -2.61% [at 11.4 µM].
With CCOc1cccc(C2C(C(=O)c3ccc(C)o3)=C(O)C(=O)N2Cc2ccncc2)c1 (configuration not stated) the AC50 was 5.01 µM (active).
In the case of CCCCNC(=O)NS(=O)(=O)c1cnccc1Sc1ccc(Cl)cc1, the activity, negative = inhibition is reported as -25.5% [at 2.29 µM].
With O=[N+]([O-])C(/C=C(\Cl)[N+](=O)[O-])=C1N(Cc2ccc(Cl)nc2)CCN1Cc1ccc(Cl)nc1 the AC50 was 14.1 µM (active).
For COc1ncc2nc(-c3ccccc3)c(=O)n(-c3ccccc3)c2n1, the AC50 was “inactive”.
In the case of Cc1ccc(/C=C/C(=O)N2CC(C)CC(C)C2)o1 (configuration not stated), the AC50 is reported as “inactive”.
With COc1ccc2nc3cc(Cl)ccc3c(Nc3ccc(O)c(CN4CCN(C)CC4)c3)c2c1 the activity, negative = inhibition was 2.77% [at 11.4 µM].
With Cc1ccccc1-c1cncnc1N1CCN(C)CC1 the AC50 was 1.58 µM (active).
With COc1ccc2[nH]cc(CCNc3ncnc4ccc(-c5cccnc5)cc34)c2c1 the AC50 was 1 µM (active).
For COc1ccc(C2CC(=O)c3cnc(Nc4cc(C)cc(C)c4)nc3C2)cc1 (configuration not stated), the AC50 was 4.47 µM (active).
COc1cccc2c1C(=O)c1c(O)c3c(c(O)c1C2=O)C[C@@](O)(C(=O)CO)C[C@H]3O[C@H]1C[C@@H](N)[C@H](O)[C@@H](C)O1.[W] was tested, and the activity, negative = inhibition was -15.2% [at 11.4 µM].
For O=C(O)CC/C=C\CC[C@H]1[C@@H](N2CCCCC2)[C@@H](O)C[C@@H]1OCc1ccc(-c2ccccc2)cc1, the AC50 was “inactive”.
O=C(NCCCN1CCOCC1)c1cc(C(=O)C2CC2)c[nH]1 was tested, and the AC50 was “inactive”.
Clc1ccc(-c2nnc(CCc3ccccc3)o2)c(Cl)c1 showed an activity, negative = inhibition of 0.747% [at 2.29 µM].
Molecule O=C(N/N=C1\CCCc2ccccc21)c1ccc([N+](=O)[O-])cc1Cl has an activity, negative = inhibition of -11.3% [at 2.29 µM].
Work on O=C(O)c1ccc(NCc2nc3cc4ccccc4cc3[nH]2)cc1 yielded an activity, negative = inhibition of -11.9% [at 11.4 µM].
N#CC(C#N)=CNCCN1CCN(C=C(C#N)C#N)CC1 gave an activity, negative = inhibition of -20.1% [at 11.4 µM].
CCCCOC(=O)CCc1c(C)[nH]c(=O)c(C#N)c1C was tested, and the AC50 was “inactive”.
With COC(=O)C1=C(N)N(c2ccccc2C(F)(F)F)C2=C(C(=O)CCC2)C1c1ccc2c(c1)OCO2 (configuration not stated) the AC50 was 0.316 µM (active).
In the case of Cc1cccn2c(=O)c(/C=N/O)c(N3CCCC3)nc12, the AC50 is reported as 12.6 µM (active).
In the case of O=c1[nH]ncn2cccc12, the AC50 is reported as “inactive”.
For Cc1c(NC(C)C)c(=O)n(-c2ccccc2)n1C, the AC50 was “inactive”.
COC(=O)C1=C(C)C(c2ccc(OC)cc2)NC(=S)N1 (configuration not stated) showed an activity, negative = inhibition of -11.5% [at 2.29 µM].
For COc1ccccc1CN1CC[C@@]2(CCCN(C(C)=O)C2)C1, the AC50 was “inactive”.
C=C(CC1([C@@H](NP(=O)(c2ccccc2)c2ccccc2)[C@H]2C[C@@H]2CCCC)CC1)c1ccccc1 was tested, and the AC50 was 1.58 µM (active).
N#Cc1cccc(NC(=O)N2CCCC3(CCN(C(=O)c4ccco4)CC3)C2)c1 was tested, and the AC50 was 5.01 µM (active).
Cc1noc(C)c1-c1nccc(NC2CC2)n1 was tested, and the AC50 was 2.51 µM (active).
In the case of Cc1nn(C)c(Cl)c1NC(=O)OCc1ccc(Cl)cc1Cl, the AC50 is reported as 14.1 µM (active).
With N[C@@H](C(=O)O)c1ccc(C(=O)O)cc1 the AC50 was “inactive”.
For Cc1ccc(C)c(S(=O)(=O)NCc2ccc(C(=O)N3CCC(Cc4ccccc4)CC3)cc2)c1, the AC50 was 2.24 µM (active).
For CC(=O)O[C@]12CC[N@+]3(C)CCCC[C@@H]3[C-]1Nc1ccccc12, the activity, negative = inhibition was 0.352% [at 11.4 µM].
In the case of CCCCn1c(SCC(N)=O)nc2ccc(N3CCOCC3)cc2c1=O, the AC50 is reported as 10 µM (active).
CC(C)NC(=O)N1CC2(CCN(S(=O)(=O)c3ccccc3)CC2)C1 was tested, and the AC50 was “inactive”.
With O=C1C2C3C=CC(C2C(=O)N1CN1CCOCC1)C1C2C(=O)N(CN4CCOCC4)C(=O)C2C31 (configuration not stated) the activity, negative = inhibition was -1.18% [at 11.4 µM].
In the case of Cc1cc(=O)c2c(O)c(O)ccc2o1, the AC50 is reported as “inactive”.
For COC(=O)[C@@]1(Cc2ccc(F)cc2)[C@H]2c3cc(C(=O)N4CCCC4)n(Cc4ccccn4)c3C[C@H]2CN1C(=O)c1ccccc1, the AC50 was 1 µM (active).
In the case of Cn1c(C(=O)N2COCC2(C)C)cc2c(=O)n3ccccc3nc21, the AC50 is reported as “inactive”.
O=C(NCCc1c[nH]c2ccccc12)C1CCN(c2nnc(N3CCCC3=O)s2)CC1 was tested, and the AC50 was 8.91 µM (active).
O=c1c(-c2cc(F)cc(F)c2)nc2cnc(Oc3ccccc3)nc2n1C1CC1 was tested, and the AC50 was “inactive”.
In the case of CC1(C)C2([N+](=O)[O-])CN3CC1([N+](=O)[O-])CN(C2)C3c1ccccc1 (configuration not stated), the activity, negative = inhibition is reported as 0.512% [at 2.29 µM].
In the case of Cc1noc(NS(=O)(=O)c2ccc(N/C=C\C(=O)c3ccc4c(c3)OCO4)cc2)c1C, the AC50 is reported as 14.1 µM (active).
COc1ccc(N(C(=O)Cn2nnc3ccccc32)C2(C(=O)NC3CCCC3)CCCCC2)cc1 was tested, and the AC50 was 2 µM (active).
Molecule COCCCNCC(=O)c1c(N)n(Cc2ccccc2)c(=O)n(C)c1=O has an activity, negative = inhibition of -9.63% [at 2.29 µM].
With Cc1ccnc(NC(=O)c2cccc(NC(=O)COc3ccccc3)c2)c1 the activity, negative = inhibition was -4.8% [at 2.29 µM].
In the case of Cc1cc(C(C)(C)C)c(O)c(C)c1CC1=NCCN1, the AC50 is reported as “inactive”.
In the case of Cc1ccc(-n2nnnc2C(=Cc2ccc(N(C)C)cc2)c2nnnn2-c2ccc(C)cc2)cc1, the AC50 is reported as 3.16 µM (active).
CCOc1ccc(N2C(=O)CN=C2Nc2ccccc2F)cc1 gave an activity, negative = inhibition of 3.08% [at 2.29 µM].
In the case of CCCC(=O)NCCc1c2n(c3ccc(OC)cc13)Cc1ccccc1-2, the AC50 is reported as 2.51 µM (active).
With CN(C)c1ccc(-c2cncnc2NCCN2CCOCC2)cc1 the AC50 was 3.16 µM (active).
For CCCCCCCNS(=O)(=O)c1cccc2c(Cl)cccc12, the AC50 was 7.94 µM (active).
For Cc1noc(C)c1-c1nccc(-n2ccnc2)n1, the AC50 was 1.26 µM (active).
CCN1CCCCC(=N/O)/C(=N/O)CCCC1 was tested, and the activity, negative = inhibition was -9.74% [at 11.4 µM].
For CCCN1CC=C2C(C#N)=C(N)C(C#N)(C#N)C(c3cc(OC)ccc3OC)C2C1 (configuration not stated), the AC50 was 2 µM (active).
With CCC(CC)C(=O)Nc1cccc(C(=O)Nc2ccc(OC)cc2[N+](=O)[O-])c1 the AC50 was “inactive”.
With O=C(N/N=C/c1ccccn1)c1ccco1 the AC50 was “inactive”.
With Cc1c(C(=O)Nc2ccc(OCc3ccccc3)cc2)cccc1[N+](=O)[O-] the AC50 was “inactive”.
In the case of CCOC(=O)c1c(C)[nH]c(C)c1C(=O)COC(=O)c1ccc(S(=O)(=O)N(CC)CC)cc1, the AC50 is reported as 0.282 µM (active).
With COc1ccc(-c2ccc3c(n2)CCCN3C[C@H](O)CN2CCCc3nc(C)c(C)cc32)cc1 the activity, negative = inhibition was -46.4% [at 11.4 µM].
With COc1ccccc1CNc1ncnc2ccc(-c3cccc(NS(C)(=O)=O)c3)cc12 the AC50 was 3.16 µM (active).
In the case of CC(O)(P(=O)(O)O)P(=O)(O)O, the AC50 is reported as “inactive”.
With NCCNC(=S)S the activity, negative = inhibition was -20.2% [at 11.4 µM].
CO[C@@H]1COC(=O)[C@H](COCc2ccccc2)NC(=O)C/C=C\[C@@H](C)[C@H](OC)COC(=O)[C@H](COCc2ccccc2)NC(=O)C/C=C\[C@H]1C gave an activity, negative = inhibition of -6.81% [at 11.4 µM].
In the case of O=C(CCn1nc(-c2ccc(Cl)cc2)ccc1=O)NCc1ccccn1, the AC50 is reported as 10 µM (active).
Cc1nc(SCC(=O)Nc2ccc3c(c2)OCCO3)c2oc3ccccc3c2n1 was tested, and the AC50 was 7.94 µM (active).
With O=c1nc(-c2ccccc2)cc(C(F)(F)F)[nH]1 the AC50 was “inactive”.
With CNC(=O)Oc1ccc2c(c1)[C@@]1(C)CCN(C)[C@@H]1N2C the AC50 was “inactive”.
With COc1ccccc1NC(=O)COC(=O)c1ccc(S(=O)(=O)NCc2ccco2)cc1 the AC50 was 28.2 µM (active).
In the case of CC1CCCC(n2c(=S)[nH]c3ccccc3c2=O)C1C (configuration not stated), the AC50 is reported as 7.94 µM (active).
For CCOC(=O)c1ccc(NC(=O)Nc2ccc3c4c(cccc24)C(=O)N3CC)cc1, the AC50 was “inactive”.
For Cc1cccc2c1Oc1ccccc1[C@@H]2NC(=O)c1ccc([N+](=O)[O-])cc1, the activity, negative = inhibition was -14% [at 11.4 µM].
O=C(O)c1cc(C(=O)C(=O)c2cc(C(=O)O)c(O)c3ccccc23)c2ccccc2c1O was tested, and the activity, negative = inhibition was -22.6% [at 11.4 µM].
O=C(Nc1ccc(Br)cc1)C1CCC(=O)N1Cc1ccccc1Cl (configuration not stated) gave an activity, negative = inhibition of -3.06% [at 11.4 µM].
In the case of COc1ccc(C(C(=O)NC2CCCCC2)N(C(=O)Cc2c[nH]c3ccccc23)c2ccc(NC(C)=O)cc2)cc1OC (configuration not stated), the AC50 is reported as 3.16 µM (active).
COc1ccc2[nH]c(=O)c(CN(CCc3ccccc3)C(C)=O)cc2c1 was tested, and the AC50 was 17.8 µM (active).
In the case of COc1ccccc1-n1c(SCC(=O)N2CCCC2)nc2cccnc21, the AC50 is reported as 15.8 µM (active).
In the case of COC(=O)c1c(-c2cc(OC)c(OC)c(OC)c2)c2ccc(OCc3ccccn3)cc2c(=O)n1-c1ccc(N)cc1, the AC50 is reported as 0.398 µM (active).
With CCS(=O)(=O)c1ccc(C(=O)Nc2ccccc2)c(Cl)c1Cl the AC50 was 5.01 µM (active).
COc1cccc(-c2nc(NCc3ccccc3OC)c3ccccc3n2)c1 was tested, and the AC50 was 3.98 µM (active).
For c1ccc(Nc2ncnc3ccc(-c4cccnc4)cc23)cc1, the AC50 was 2.51 µM (active).
With Cc1sc2ncn(CC(=O)NCCCC(=O)N3CCN(c4ncccn4)CC3)c(=O)c2c1C the AC50 was 14.1 µM (active).
In the case of COc1ccc2c(c1)c(CC(=O)O)c(C)n2C(=O)c1ccc(Cl)cc1, the AC50 is reported as “inactive”.
With CN[C@@H]1[C@H](O[C@H]2[C@@H](O[C@@H]3[C@@H](O)[C@@H](O)[C@@H](N=C(N)N)[C@@H](O)[C@@H]3N=C(N)N)O[C@@H](C)[C@]2(O)CO)O[C@H](CO)[C@@H](O)[C@@H]1O the activity, negative = inhibition was -18.2% [at 25.6 µM].
